Laboratory results as given in the supplement of paper PMC11555231.

Biological target: PADI4, Q9UM07
Test: log2 enrichment score relative to parent PADI4_3 peptide (binding to PADI4); higher = tighter binding than parent
Conditions: CaCl2: 10 mM
Summary of the method: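 A cyclic peptide library for mRNA display was built with every internal parent position randomised through NNK codons, a C-terminal HA tag, and methionine reassigned to N-methyl-alanine, then purified on anti-HA beads. A single selection round was run in triplicate against biotinylated His-tagged human PADI4 (100 nM) immobilised on beads, in HEPES/NaCl buffer containing 10 mM CaCl2, DTT, Tween and blockers, with equilibrating washes over 10–12 h at RT. Both the input and eluted libraries were sequenced. Log2 enrichment of bound over input is reported relative to parent as a mean with standard deviation.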

PADI4, Q9UM07, sequence (Q9UM07 whole entry): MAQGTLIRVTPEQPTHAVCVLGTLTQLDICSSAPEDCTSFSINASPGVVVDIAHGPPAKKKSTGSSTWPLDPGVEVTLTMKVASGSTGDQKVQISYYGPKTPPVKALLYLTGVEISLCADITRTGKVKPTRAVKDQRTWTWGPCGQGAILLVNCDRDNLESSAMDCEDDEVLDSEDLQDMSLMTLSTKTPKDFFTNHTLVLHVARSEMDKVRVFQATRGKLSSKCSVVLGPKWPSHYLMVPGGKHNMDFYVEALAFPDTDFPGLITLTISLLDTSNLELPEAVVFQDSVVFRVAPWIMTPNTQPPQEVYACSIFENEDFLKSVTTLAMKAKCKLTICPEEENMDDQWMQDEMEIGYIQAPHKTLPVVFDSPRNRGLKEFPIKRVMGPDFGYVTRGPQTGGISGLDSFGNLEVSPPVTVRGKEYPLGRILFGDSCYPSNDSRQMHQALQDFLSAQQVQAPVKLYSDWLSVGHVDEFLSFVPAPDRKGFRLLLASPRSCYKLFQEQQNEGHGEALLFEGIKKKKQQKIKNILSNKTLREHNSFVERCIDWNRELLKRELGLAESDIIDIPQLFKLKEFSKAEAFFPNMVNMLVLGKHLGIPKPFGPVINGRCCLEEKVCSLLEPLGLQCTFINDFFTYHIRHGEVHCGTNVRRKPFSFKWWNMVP

Row | Binder | log2 enrichment score
1 | YRDHEYRHPKYCG [PADI4_3_H5E H5E] | -4.25
2 | YRDHHYRHPCYCG [PADI4_3_K10C K10C] | -2.06
3 | YRDHHYEHPKYCG [PADI4_3_R7E R7E] | -0.753
4 | YRDHCYRHPKYCG [PADI4_3_H5C H5C] | -4
5 | YRCHHYRHPKYCG [PADI4_3_D3C D3C] | -4.3
6 | YRDHHYRHPKYCG [PADI4_3_D3D D3D] | 0
7 | YRDHHYRSPKYCG [PADI4_3_H8S H8S] | -2.81
8 | YRDHHYRHPEYCG [PADI4_3_K10E K10E] | -1.11
9 | YRDHHYRHPKSCG [PADI4_3_Y11S Y11S] | -4.12
10 | YRDHHYCHPKYCG [PADI4_3_R7C R7C] | -0.84
11 | YEDHHYRHPKYCG [PADI4_3_R2E R2E] | -2.93
12 | YRDHHYRHPKECG [PADI4_3_Y11E Y11E] | -4.21
13 | YRDHHSRHPKYCG [PADI4_3_Y6S Y6S] | -2.21
14 | YRDHHYRHPSYCG [PADI4_3_K10S K10S] | -1.42
15 | YCDHHYRHPKYCG [PADI4_3_R2C R2C] | -2.34
16 | YRDHHYRHEKYCG [PADI4_3_P9E P9E] | -1.89
17 | YREHHYRHPKYCG [PADI4_3_D3E D3E] | -2.84
18 | YSDHHYRHPKYCG [PADI4_3_R2S R2S] | -2.91
19 | YRDHHYSHPKYCG [PADI4_3_R7S R7S] | -0.05
20 | YRDHSYRHPKYCG [PADI4_3_H5S H5S] | -3.98
21 | YRDDHYRHPKYCG [PADI4_3_H4D H4D] | -4.33
22 | YRDCHYRHPKYCG [PADI4_3_H4C H4C] | -3.15
23 | YRDHHCRHPKYCG [PADI4_3_Y6C Y6C] | -3.47
24 | YRDHHYREPKYCG [PADI4_3_H8E H8E] | -3.8
25 | YRDHHYRCPKYCG [PADI4_3_H8C H8C] | -2.95
26 | YRDHHYRHCKYCG [PADI4_3_P9C P9C] | -2.79
27 | YRDEHYRHPKYCG [PADI4_3_H4E H4E] | -3.05
28 | YRDHHYRHSKYCG [PADI4_3_P9S P9S] | -1.69
29 | YRDHHERHPKYCG [PADI4_3_Y6E Y6E] | -1.85
30 | YRDHHYRHPKCCG [PADI4_3_Y11C Y11C] | -3.92
